PubChem BioAssay
The other results are listed elsewhere or left out. Calls of active or inactive are those of the source.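 Rule for the calls, unless noted: active = reconfirmed compounds whose average cytotoxicity reaches 50% or more; inactive = the rest.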

How the values were obtained:
[1] = PPC-1 cell viability loss – ATP content luminescence, cytotoxicity control for TRAIL apoptosis potentiator project, confirmation (AID 1447); conditions: PPC-1 viability, ATPlite luminescence, overnight; at 5 µM; stronger effect = higher value;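 note: 0% = DMSO-treated cells and 100% = wells holding medium but no cells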
[2] = lowers stimulated NF-kB luciferase signal in Jurkat – cell-based, luminescence, single concentration, T-cell NF-kB inhibitor project, confirmation (AID 435020;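 active = inhibition reaching about 45% at 4 µM in either replicate, limit read from the data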;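 note: plate controls were PMA/ionomycin stimulated DMSO wells for no effect and unstimulated DMSO wells for full effect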); conditions: PMA/ionomycin-induced, 16 h, at 4 µM, stronger effect = higher value
[3] = biological target: Tumor necrosis factor receptor superfamily member 10B (Homo sapiens) (UniProt O14763); experiment: viability loss of caspase-8 NB7 cells with TRAIL – with/without TRAIL, luminescence panel, confirmation (AID 651596; in the data active = activity above about 50%); conditions: NB7 neuroblastoma + caspase-8, TRAIL sensitization, NB7 Caspase-8, with TRAIL, mean of runs, at 10 µM, stronger effect = higher value
[4] = as above; conditions: NB7 neuroblastoma + caspase-8, without TRAIL, NB7 Caspase-8, without TRAIL, mean of runs, at 10 µM
[5] = HIF-2a driven luciferase blockers, single dose – luminescence, 786-0 RCC cells, confirmation (AID 651580;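 active = mean inhibition across four replicates of at least 40 percent at the single tested concentration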); conditions: HIF-2a luciferase reporter luminescence, overnight, at 18.8 µM, stronger effect = higher value
[6] = HIF-1a luciferase reporter signal reduction – MiaPaCa-2 cells, single concentration, counter-screen for HIF-2a inhibitor project, confirmation (AID 651589;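 active = mean inhibition of the reporter signal across four replicates at the single tested dose of 50% or more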); conditions: MiaPaCa-2 HIF-1a luciferase reporter, desferoxamine, overnight; at 18.8 µM; stronger effect = higher value

Sequence of Tumor necrosis factor receptor superfamily member 10B (Homo sapiens) (O14763 whole entry, looked up): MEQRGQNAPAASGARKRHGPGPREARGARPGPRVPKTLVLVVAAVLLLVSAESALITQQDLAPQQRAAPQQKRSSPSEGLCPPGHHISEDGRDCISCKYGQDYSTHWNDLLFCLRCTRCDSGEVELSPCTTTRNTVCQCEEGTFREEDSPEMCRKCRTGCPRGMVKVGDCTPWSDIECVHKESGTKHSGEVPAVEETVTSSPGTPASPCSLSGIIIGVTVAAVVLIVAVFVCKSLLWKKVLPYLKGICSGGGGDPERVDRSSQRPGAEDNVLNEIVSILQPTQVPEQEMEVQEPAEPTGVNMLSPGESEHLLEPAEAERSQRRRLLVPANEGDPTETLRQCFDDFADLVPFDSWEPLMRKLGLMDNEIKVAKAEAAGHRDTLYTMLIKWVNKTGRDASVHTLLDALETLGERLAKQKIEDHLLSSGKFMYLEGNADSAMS

For `CCOc1ccc(NC(=O)NNC(=O)c2ccc(Cl)cc2Cl)cc1`, the cytotoxicity [1] was -11.6% (inactive).
In the case of `N/C(=N\OC(=O)c1ccc([N+](=O)[O-])cc1)c1ccccn1`, the cytotoxicity [1] is reported as 11.3% (inactive).
For `O=C(O)c1ccc(N/N=C/c2cn(-c3ccccc3)nc2-c2cccs2)cc1`, the cytotoxicity [1] was 85.2% (active), the inhibition [2] was -14.3% (inactive) and the activity [3] was 77.9%. It also gave an activity [4] of 73.7%.
With `COc1cc(NS(=O)(=O)c2ccc(NC(C)=O)cc2)cc(OC)c1` the cytotoxicity [1] was -8.5% (inactive).
With `CCOC(=O)C1C(=O)OC2(CCCC2)C1C(=O)OCC` (configuration not stated) the cytotoxicity [1] was -4.2% (inactive).
For `COC(=O)c1nc(NC(=O)c2ccc(Cl)cc2)n[nH]1`, the cytotoxicity [1] was 12.1% (inactive).
For `CNC(=O)COC(=O)c1cc(-c2ccc(OC)cc2)nc2ccccc12`, the cytotoxicity [1] was 36.3% (inactive).
For `CCOc1ccc(-c2ccc(SCC(=O)N3CCOCC3)nn2)cc1`, the cytotoxicity [1] was 57.7% (active).
With `OCCNc1nc2ccccc2n1-c1ncnc2sc3c(c12)CCC3` the cytotoxicity [1] was -17.2% (inactive).
For `Clc1cccc(-c2nc3nc4ccccc4nc3n2Cc2ccco2)c1`, the cytotoxicity [1] was -6% (inactive).
With `Cn1c(=O)n(C)c2cc(S(=O)(=O)N3CCCc4ccccc43)ccc21` the cytotoxicity [1] was 14.1% (inactive).
In the case of `CCCCCCCCn1c2c(c(=N)c3c1CCC3)CCCC2`, the cytotoxicity [1] is reported as 42.7% (inactive) and the inhibition [2] is reported as 75.5% (active).
With `O=C(CN1C(=O)c2ccccc2S1(=O)=O)N1CCc2ccccc21` the cytotoxicity [1] was 46.8% (inactive), the inhibition [2] was 34.6% (inactive) and the inhibition [5] was 94.3% (active). The inhibition [6] was 96% (active).
For `COc1ccc(C2C(C#N)=C(/N=C/N3CCOCC3)OC3=C2C(=O)CC(C)(C)C3)cc1OC` (configuration not stated), the cytotoxicity [1] was 2.1% (inactive).
With `Cc1cc2c(=O)n(C)c(SCC(=O)c3cc4ccccc4o3)nc2s1` the cytotoxicity [1] was -5.6% (inactive).
